Results: the OligoGym collection
Also: reference of the scale not given here.

Each sequence was assayed against ANG (assay: pooled miR-30 sensor sort-seq; sequence = guide strand). Details: shRNA.
TGTGTACCTGGAGTTATCCTGA gave a sensor-assay potency score (higher = more potent) of 0.329. In the case of TTAGGTTTTCTCTGTGAGGGTT, the sensor-assay potency score (higher = more potent) was 0.674. In the case of TAGGTTTTCTCTGTGAGGGTTT, the sensor-assay potency score (higher = more potent) was 0.619. In the case of TGTACCTGGAGTTATCCTGAGC, the sensor-assay potency score (higher = more potent) was -1.14. In the case of TTATCCTGAGCCAGGGTCGGTG, the sensor-assay potency score (higher = more potent) was -1.46. Sequence TTGATGCTGCGCTTGTTGCCAT has a sensor-assay potency score (higher = more potent) of -0.23. AAGACTTGCTTATTCTTAGGTT was tested, and the sensor-assay potency score (higher = more potent) was 0.22. TTGTTGCCATGAATAAATGTGT gave a sensor-assay potency score (higher = more potent) of -0.656. Sequence TTTCACAGTATCTGTCATCCCG has a sensor-assay potency score (higher = more potent) of 0.634. For TCACAAGCAACAACAACGTTTC, the sensor-assay potency score (higher = more potent) was -0.587. Sequence TCACAGATGGCCTTGATGCTGC has a sensor-assay potency score (higher = more potent) of -0.333.

These sequences were tested against ANK1 in the same assay as above. Details: shRNA.
TCGTATTGCAACAGGAGCCGGA gave a sensor-assay potency score (higher = more potent) of -0.769. In the case of TCATCTGTCATGCAGTAGCAGC, the sensor-assay potency score (higher = more potent) was -1.12. With TAGCTTCGGCACAAAATCCAGC the sensor-assay potency score (higher = more potent) was -0.878. Sequence TTGCGAATGATCTTCTTGGTGA has a sensor-assay potency score (higher = more potent) of 0.462. With TTCTCTTCATCAACATCCCTGG the sensor-assay potency score (higher = more potent) was -0.331. In the case of TCTCTTCTGACCTCTGACCTTC, the sensor-assay potency score (higher = more potent) was -0.43. TCACTGACTAACACGAAACTGG was tested, and the sensor-assay potency score (higher = more potent) was -0.214. For TTGATGTTTCCATAGTGACTGG, the sensor-assay potency score (higher = more potent) was -0.739. With TTGGTGACGGCATTCTCCGGGA the sensor-assay potency score (higher = more potent) was -0.46. For TGTGGTGTGAAATTGACGCTGG, the sensor-assay potency score (higher = more potent) was 0.797. TTGGTCTTGGTTTCTATCTGGG showed a sensor-assay potency score (higher = more potent) of -0.274. TTCATCTTCCGAGACATCCAGG was tested, and the sensor-assay potency score (higher = more potent) was -0.548. TCTATCTGTCGAACCACCTTGC gave a sensor-assay potency score (higher = more potent) of 0.271. In the case of TATTCTGAAACTCATTCCCCTG, the sensor-assay potency score (higher = more potent) was -1.12. In the case of TCGGTGACCGCGTCGATCGAGG, the sensor-assay potency score (higher = more potent) was -1.26. TTCTAGAATGATTTCTTTGTGC gave a sensor-assay potency score (higher = more potent) of 0.132. TTAGTGACAAGCTCATCCGGGA gave a sensor-assay potency score (higher = more potent) of -0.401. TGCACCTGTCGCGTCATCCTGC showed a sensor-assay potency score (higher = more potent) of -1.06. TATCTGTCGAACCACCTTGCGA showed a sensor-assay potency score (higher = more potent) of -1.29. TTGCAGGTATGAGACAATCGAG was tested, and the sensor-assay potency score (higher = more potent) was -1. TAGAATGATTTCTTTGTGCAGA showed a sensor-assay potency score (higher = more potent) of -0.0456. With TTGTGCAGCATCTTGCAGGTAT the sensor-assay potency score (higher = more potent) was 0.193. With TTGACTTTGGCTTTGTTCTGGA the sensor-assay potency score (higher = more potent) was 0.642. TGGACAAGTCTATCTGTCGAAC showed a sensor-assay potency score (higher = more potent) of -1.67.

Each sequence was assayed against ANKRD22 in the same assay as above. Details: shRNA.
Sequence TTATTGTGGGGTCTGCACGGGC has a sensor-assay potency score (higher = more potent) of -0.753. Work on TTTCTTCACAGCATAATGCAAG yielded a sensor-assay potency score (higher = more potent) of -0.597. For TAGCATTAACTTCGACGCCAGC, the sensor-assay potency score (higher = more potent) was -1.11. ATTAAAGCCATCTTGAACGTTG was tested, and the sensor-assay potency score (higher = more potent) was -0.412. Work on TAGCATTCGTACAAGAGCCTCA yielded a sensor-assay potency score (higher = more potent) of 0.13.
